Screens deposited in PubChem by National Center for Advancing Translational Sciences (NCATS).
Most compounds without a hit are left out; they make up all but 8% or so of the library.
Marburg entry inh: blocks Marburg virus binding to or entry into cells; Marburg virus pseudotyped entry inhibition, cell reporter; Potency, µM (highest dose often 37.8 µM), inactives show at the highest dose activity change, negative = inhibition, hits mostly inhibitors; 1.8% of 300,000 active; AID 540276; calls by dose curve; tested in HEK293 cells; note: potency is the fitted concentration of half-maximal effect; % is set by controls: 0 for no effect and ±100 for the full control effect
HCMV antiviral: human cytomegalovirus inhibition. 4.5% of 410,000 active. HFF cells, HCMV-luciferase reporter, 72 h; hits give low values. activity change, negative = inhibition, % at 57.5 µM. AID 1259415; in the data active = activity change below about -60%; inconclusive = no clear call, values can overlap the other calls; inactive = above about -39%; note: % is set by controls: 0 for no effect and ±100 for the full control effect
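HFF cells seeded 16 h at 37C, treated with compounds, infected with luciferase-reporter HCMV at MOI 1 PFU/cell; luciferase read at 72 h post infection, normalized to buffer-only and Salinomycin controls.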
LASV entry inh: inhibitors of Lassa virus binding or cell entry; Lassa virus pseudotype entry inhibition, cell reporter; Potency, µM (doses to about 37.9 µM), without a hit: top-dose activity change, negative = inhibition, hits mostly inhibitors; 1.2% of 300,000 active; calls by dose curve; tested in HEK293 cells; note: potency is the fitted concentration of half-maximal effect; % is set by controls: 0 for no effect and ±100 for the full control effect; nearly all actives have a fitted effect of over 50% in size
HCV inhibitor: HCV inhibition; Huh7.5.1 HCVcc-Cre infection, luciferase reporter, 44 h; Potency, µM (titrated, usually from 41.8 µM), for inactives: at the top dose activity change, negative = inhibition, hits mostly inhibitors; 3.4% of 340,000 active; AID 651820; active = well fitted inhibition curve with a large enough effect; inconclusive = small, poorly fitted or top-dose-only effect, or another doubt; inactive = no such curve, though single readings can be large or run the other way; note: potency is the fitted concentration of half-maximal effect; % is set by controls: 0 for no effect and ±100 for the full control effect
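After 44 h co-culture of compound, cells and HCVcc-Cre (~0.5 moi), substrate is added for 15 min at room temperature and luciferase measured over 15 sec. Cells were seeded at 1,000/well and pre-cultured 4 h.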
SARS PLP yeast: inhibitors of SARS-CoV papain-like protease in yeast; S. cerevisiae expressing SARS-CoV PLpro, growth rescue; Potency, µM (doses to about 32.9 µM), for inactives: at the top dose activity, positive = growth rescue, hits mostly activators; 0.19% of 330,000 active; calls by dose curve; note: potency is the fitted concentration of half-maximal effect; 0% is about no effect; nearly all actives have a fitted effect of over 55% in size
FMDV antiviral: foot and mouth disease virus antiviral activity; Potency, µM (highest dose often 57.9 µM), for the others: at the top dose activity change, negative = inhibition, hits mostly inhibitors; FMDV antiviral cell-based qHTS; 1.2% of 410,000 active; calls by dose curve; tested in HEK293T cells; note: read-out not given here; potency is the fitted concentration of half-maximal effect; % is set by controls: 0 for no effect and ±100 for the full control effect; nearly all actives have a fitted effect of over 45% in size
Active calls of the source: *; u = inconclusive; x = not tested or not shown; ! = a repeat was not active; [ ] = remark or other dose.

SMILES | Marburg entry inh | HCMV antiviral | LASV entry inh | HCV inhibitor | SARS PLP yeast | FMDV antiviral
CC1=C(C(=O)OCc2ccccc2)C(c2ccsc2)NC(=O)N1C (centres undefined) | x | -39.3 | x | -2.3% | 0.1% | -28.6%
O=C(Nc1ccncc1)C1CCN(S(=O)(=O)c2cccs2)CC1 | -9.9%[46.1 µM] | 1.1 | -12.2% | 11.2% | -3.1% | 5.7%
Cn1cccc1C(=O)OCC(=O)N1CCc2ccccc21 | x | 17.5 | x | 3.5% | -3.3% | 68.6%
Cc1ccc(-c2nnc(-c3ccc(NC(=O)Cc4cccs4)cc3)o2)cc1 | u | -84.8* | u | u | -2.0% | 43.8%
C(=N\Nc1nc(N2CCOCC2)nc(N2CCOCC2)n1)/c1ccncc1 | u | 8.3 | -2.8% | 2.4% | -8.2% | -7.7%
COc1cccc(-c2ccc3ncnc(NCc4cccc(F)c4)c3c2)c1 | x | x | x | x | 8.91µM* | x
OC(CCN1CCCCC1)(c1ccccc1)C1C[C@@H]2C=C[C@H]1C2 (some centres undefined) | x | -1.5 | x | u | x | -19.9%
CCOc1ccc(N2CC(c3nc(-c4cc(OC)c(OC)c(OC)c4)no3)CC2=O)cc1 (centres undefined) | x | 13.0 | -3.0%[46.1 µM] | x | x | -8.7%
O=C(/C=C\Nc1cccc(F)c1)c1cccs1 | u | 69.9 | 11.2µM* | 5.7% | -16.9% | -36.1%
Cc1ccn2c(=O)cc(CSc3nnc(C)s3)nc2c1 | x | 7.9 | u | x | x | 5.5%
CCn1cc(CN2CCOc3ccc(C(O)C4CCCCC4)cc3C2)c(C)n1 (centres undefined) | x | x | x | x | x | -20.5%
O=C(O)c1ccc(NC(=O)c2cn(-c3ccccc3)nc2-c2ccc(Br)cc2)cc1 | -0.7%[46.1 µM] | -63.6*! | -16.1%[46.1 µM] | 9.6% | -0.7% | -1.2%
CC1CCN(S(=O)(=O)c2cc(C(=O)N3CCN(c4cccc(Cl)c4)CC3)n(C)c2)CC1 | x | u | -21.8%[46.1 µM] | x | x | u
S=C(NCc1ccccn1)NN=Cc1ccccn1 | u | -98.7* | 12.6µM* | u | x | 7.9%
COC(=O)COc1ccc(/C=N/NC(=O)CN(c2ccccc2OC)S(=O)(=O)c2ccccc2)cc1 | -15.4%[46.1 µM] | -99.8* | -1.5% | u | 0.6% | u
CC1=NC(=O)C(N=Nc2cccc(C(=O)O)c2)N1c1ccccc1 (centres undefined) | 2.59µM* | 96.4 | 2.31µM* | 17.9% | -3.1% | 8.91µM*
NC(=O)c1ccc2nc(NC(=O)c3ccc(N)cc3)sc2c1 | u | 53.5 | u | -25.3% | 3.3% | 13.0%
Cc1cccc(N2CCN(C(=O)c3cccc(-n4c(C)nc5cccnc54)c3)CC2)c1C | x | u | -12.6%[46.1 µM] | x | x | u
CN1CCc2c(C#N)c(N3CCCCC3)nc(NCc3ccccc3)c2C1 | u | 45.7 | u | u | -3.2% | -23.6%
COc1ccc(C2NC(=O)c3sc(=S)n(-c4ccccc4)c3N2)cc1 (centres undefined) | -2.8% | -25.4 | -18.2% | -7.2% | 2.0% | 0.0%
CC(C)c1ccc(NC(=O)c2cn(C3CCCCC3)c(=O)c3c2c2ccccc2n3C)cc1 | -9.6%[46.1 µM] | -1.8 | 14.0%[46.1 µM] | x | x | -1.4%
COc1cc(C(C)=O)ccc1OCC(O)CN1CCN(c2cc(C)cc(C)c2)CC1 (centres undefined) | x | 11.7 | x | 12.6µM* | 1.1% | -29.5%
COc1cccc(/C=N/Nc2nc(N3CCCC3)nc(N3CCCC3)n2)c1O | 25.9µM* | -34.7 | 16.1% | -29.3% | 1.0% | x
COC(=O)[C@@H]1[C@@H](CO)[C@@H]2Cn3c(ccc(Br)c3=O)[C@H]1N2S(C)(=O)=O | x | 16.2 | x | x | x | x
COc1ccccc1-c1ncn(Cc2cccc(-c3ccccc3)c2)c1-c1cc(C)cc(C)c1 | x | u | x | x | x | -41.2%
SMILES | Marburg entry inh | HCMV antiviral | LASV entry inh | HCV inhibitor | SARS PLP yeast | FMDV antiviral
O=C(Nc1ccc(Br)cc1)c1cccc(S(=O)(=O)N2CCc3ccccc32)c1 | x | -61.2* | u | x | x | u
CC(C)(C)c1ccc(OCc2cnc(Cl)s2)cc1 | -0.6%[14.2 µM] | -16.8 | 27.5% | -18.7% | 1.9% | 15.6%
O=C(OCn1nnc2ccccc2c1=O)c1cn(-c2ccccc2)nc1-c1cccnc1 | -19.6% | -30.4 | 2.6% | 10µM* | 3.3% | u
COC(=O)c1cc(=O)n(Cc2ccc3c(c2)OCO3)c(=Nc2ccc(F)cc2)s1 | -0.2% | 26.0 | x | u | -1.8% | 12.6µM*
Cc1ccccc1C1(CC(=O)N2CCCCC2C)CC(=O)N(Cc2cccnc2)C1=O (centres undefined) | x | x | x | x | x | 6.1%
COc1ccc(-c2[nH]ncc2N=Nc2cc(C)cc(C)c2)cc1 | u | 10.3 | u | 2.24µM* | -3.2% | -13.9%
Cc1cc(C(=O)NCC2CCC3(CCN(Cc4ccc5ccccc5c4)CC3)O2)n(C)n1 (centres undefined) | x | x | x | x | x | -29.0%
C=CCOC(=O)N[C@H](C(C(=O)OC)=C(C)NCc1ccccc1)c1cccc(OC)c1 | -13.4%[14.2 µM] | x | x | x | x | x
O=c1c(Cl)c(N2CCCCC2)cnn1-c1nc2ccccc2[nH]1 | u | -61.2* | u | -5.7% | -22.6% | u
COc1ccc2nc3oc(C(=O)N(C)c4ccc(Cl)cc4)cc3cc2c1 | 9.1%[46.1 µM] | 4.0 | -20.8%[46.1 µM] | x | x | -18.8%
NCCCCNS(=O)(=O)c1ccc2c(Cl)cccc2c1 | x | x | x | x | x | -29.9%
CCOc1ccccc1NC(=O)C(=O)N/N=C/c1cc(Br)ccc1O | 2.51µM* | -100.9* | 1.58µM* | 6.31µM* | 6.8% | -21.3%
Cc1ccc([N+](=O)[O-])cc1N(CC(=O)Nc1ccc(S(=O)(=O)Nc2cccc(C(F)(F)F)c2)cc1)S(C)(=O)=O | u | 55.9 | u | u | 21.5% | u
CC(C)(C)c1ccc(-n2ncc3c2CCCC3NC(=O)c2cnccn2)cc1 (centres undefined) | u | -63.2* | u | 4.47µM* | -20.4% | -13.7%
CCOc1ccc(C(OC(=O)c2ccco2)C(=O)NCc2ccc(C)cc2)cc1 (centres undefined) | 4.2% | -74.0* | -11.8% | -2.7% | -0.9% | -16.0%
COc1ccccc1C1CC(c2c(-c3ccccc3)c3cc(Cl)ccc3[nH]c2=O)=NN1S(C)(=O)=O (centres undefined) | u | 8.8 | u | u | 4.5% | u
O=C(CCl)N(Cc1ccccc1)c1ccccc1 | 16.4µM* | -98.0* | u | 5.01µM* | 0.7% | 22.4µM*
COc1ccc(/C=N/Nc2ncnc3c2[nH]c2ccc(C)cc23)c(OC)c1OC | -16.0%[46.1 µM] | -80.2* | u | u | -1.2% | 0.4%
COc1ccccc1OCC(O)Cn1c(=N)n(CCN2CCCCC2)c2ccccc21 (centres undefined) | u | u | u | 2.51µM* | 11.3% | -28.3%
CCOC(=O)c1cc(S(=O)(=O)N2CCN(c3ccccc3OC)CC2)[nH]n1 | x | 8.5 | 1.0%[46.1 µM] | x | x | 0.0%
O=C(NCc1ccc(Cl)cc1)C1CCN(S(=O)(=O)c2ccc(N3CCCC3=O)cc2)CC1 | x | u | x | 11.2µM* | u | u
CCN1CCc2c(OCC(=O)N3N=C(c4cccs4)CC3c3ccc(F)cc3)cccc2C1=O (centres undefined) | u | -5.7 | 11.2µM* | 10µM* | -13.0% | -23.5%
CCOC(=O)N1CCN(C(=O)c2cc(-c3ccc(OCC)cc3)nc3ccccc23)CC1 | u | 120.4 | 4.61µM* | u | u | -4.8%
COc1ccc(Cl)cc1Nc1nc(C)cc(=O)[nH]1 | -7.3% | 40.0 | 9.5% | 10µM* | -1.2% | -13.6%
Cc1cc(Cl)c2oc(C(=O)NCCC3CCCCO3)c(C)c2c1 (centres undefined) | u | 74.6 | u | 25.1µM* | -7.7% | 44.6%
